# An excerpt weighted towards active compounds, which were near 8% of everything screened.
# Lassa entry inh – inhibitors of Lassa virus binding or cell entry. Potency, µM (highest dose often 37.9 µM), for inactives: at the highest dose activity change, negative = inhibition, actives largely listed as inhibitors. 300,000 tested, 1.2% active. Lassa virus pseudotype entry inhibition, cell reporter. AID 540256; calls by dose curve; tested in HEK293 cells; further: potency means the concentration at half of the fitted maximal effect; on the % scale 0 is the no-effect control and ±100 the full control effect; nearly all actives have a fitted effect of over 50% in size
# HCV inh – inhibitors of hepatitis C virus infection | Huh7.5.1 HCVcc-Cre infection, luciferase reporter, 44 h | Potency, µM (highest dose often 41.8 µM), inactives show at the highest dose activity change, negative = inhibition, actives largely listed as inhibitors | 340,000 tested, 3.4% active; active means well fitted inhibition curve with a large enough effect; inconclusive means small, poorly fitted or top-dose-only effect, or another doubt; inactive means no such curve, though single readings can be large or run the other way; further: potency means the concentration at half of the fitted maximal effect; on the % scale 0 is the no-effect control and ±100 the full control effect
#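 After 44 h co-culture of compound, cells and HCVcc-Cre (~0.5 moi), substrate is added for 15 min at room temperature and luciferase measured over 15 sec. Cells were seeded at 1,000/well and pre-cultured 4 h.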
# MARV entry inh – inhibitors of Marburg virus binding or cell entry. Marburg virus pseudotyped entry inhibition, cell reporter. Potency, µM (top dose mostly 37.8 µM), for the others: at the highest dose activity change, negative = inhibition, usual class: inhibitors. 300,000 tested, 1.8% active. AID 540276; calls by dose curve; tested in HEK293 cells; further: potency means the concentration at half of the fitted maximal effect; on the % scale 0 is the no-effect control and ±100 the full control effect
# HCMV inh – inhibitors of human cytomegalovirus; HFF cells, HCMV-luciferase reporter, 72 h; stronger effect = lower value; activity change, negative = inhibition, % at 57.5 µM; 410,000 tested, 4.5% active; AID 1259415; in the data active means activity change below about -60%; inconclusive means no clear call, values can overlap the other calls; inactive means above about -39%; further: on the % scale 0 is the no-effect control and ±100 the full control effect
#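 Human foreskin fibroblasts infected with luciferase-reporter HCMV at MOI 1 PFU/cell, compounds at two doses. Luciferase measured 72 h post infection; normalized to buffer-only basal and Salinomycin (10uM) controls.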
# SARS PLpro yeast – inhibitors of SARS-CoV papain-like protease in yeast; S. cerevisiae expressing SARS-CoV PLpro, growth rescue; Potency, µM (highest dose often 32.9 µM), inactives show at the highest dose activity, positive = growth rescue, hits mostly activators; 330,000 tested, 0.19% active; AID 485353; calls by dose curve; further: potency means the concentration at half of the fitted maximal effect; 0% is about no effect; nearly all actives have a fitted effect of over 55% in size
# FMDV antiviral – blocks foot and mouth disease virus; FMDV antiviral cell-based qHTS; Potency, µM (top dose mostly 57.9 µM), for the others: at the highest dose activity change, negative = inhibition, actives largely listed as inhibitors; 410,000 tested, 1.2% active; calls by dose curve; tested in HEK293T cells; further: read-out not given here; potency means the concentration at half of the fitted maximal effect; on the % scale 0 is the no-effect control and ±100 the full control effect; nearly all actives have a fitted effect of over 45% in size
# Numbers without * were called inactive; ? = inconclusive; nt = not tested or not shown; + = active, no number; [ ] = another dose, or the depositor's remark.
SMILES,Lassa entry inh,HCV inh,MARV entry inh,HCMV inh,SARS PLpro yeast,FMDV antiviral
Cc1cccc(CN2C[C@H](Sc3ccccn3)C[C@H]2C(=O)Nc2ccc3sc(C)nc3c2)c1,nt,nt,nt,nt,nt,-8%
COC(=O)c1c(-c2ccc(OC)cc2)sc2cc3c(cc12)OCO3,nt,11µM*,nt,90,-1%,55%
COC1=C[C@H](C(=O)NC2CCN(Cc3ccccc3)CC2)C(C)C(c2ccccc2)CC1=O (stereo partly specified),nt,nt,-13%[14.2 µM],nt,nt,nt
CCn1c2ccccc2c2cc(/C=N/n3c(-c4cc(C)[nH]n4)n[nH]c3=S)ccc21,?,?,5µM*,10,0%,0%
COc1ccc(CCNC(=O)CCn2c(SCC#N)nc3ccccc3c2=O)cc1OC,-30%,13µM*,?,-8,3%,8%
Nc1ccc(S(=O)(=O)NC(Cc2ccccc2)C(=O)O)cc1 (stereo unspecified),nt,5%,nt,6,-5%,0%
COc1cc(CN2CC(=O)N(c3ccccc3Cl)C2=S)cc(OC)c1OC,?,?,?,-26,0%,32µM*
CN1CCN(c2ncc3nc(-c4ccc(Cl)cc4)c(=O)n(C4CC4)c3n2)CC1,nt,nt,nt,nt,nt,-14%
O=C(Nc1c2c(nc3ccccc13)CCCC2)c1cccc([N+](=O)[O-])c1,?,?,-9%,-64*,-4%,-19%
CCCN(CCC)S(=O)(=O)c1ccc(Cl)c(OC)c1,-15%,-4%,?,-8,1%,10%
COc1ccc(N/C(N)=N/c2nc(C)cc(C)n2)c(OC)c1,-7%,?,-6%[46.1 µM],-67*,0%,?
CC(NC(=O)CN1CCCC1)c1ccccc1 (stereo unspecified),9%,15%,?,34,3%,-10%
Cc1cc(C)c(S(=O)(=O)Nc2ccccc2C(=O)OCC(=O)NCc2ccccc2)c(C)c1,10µM*,2%,?,?,1%,0%
COc1ccc(-c2sc3cc(OC)c(OC)cc3c2C#CCCO)cc1,nt,?,nt,-18,-1%,-23%
COc1cc(C(=O)NC2CCN(C)CC2)ccc1Nc1ncc2c(n1)N(Cc1ccccc1)CCC(=O)N2C,nt,29%[8.37 µM],nt,-76*,nt,30%
O=C(O)C(Cc1ccc(OS(=O)(=O)Cc2ccccc2)cc1)NS(=O)(=O)Cc1ccccc1 (stereo unspecified),-1%[46.1 µM],6%,7%[46.1 µM],-60*,nt,-2%
CCN(CC)CCCn1c(C)cc2c(c1=O)C(c1cc(OC)c(OC)cc1OC)C(C#N)=C(N)O2 (stereo unspecified),3%,7%,14%,13,-1%,-25%
NC(N)=Nc1nc(-c2ccccc2)c2ccccc2n1,-23%[46.1 µM],-26%,?,-95*,-2%,-11%
CCN1CCC(N(Cc2cccc(OC)c2)C(=O)Nc2cccc(C)c2C)CC1,-2%[46.1 µM],nt,nt,-13,nt,-10%
COc1ccc(OC)c(NC(=O)c2sc3nc4c(cc3c2N)CCCCCC4)c1,11%[46.1 µM],nt,5%[46.1 µM],-6,nt,-15%
CCc1ccc(-n2nc3cc(C)c(N)cc3n2)cc1,nt,-17%,nt,102,-3%,-23%
COc1ccc(Cl)cc1N1CC(C(=O)Nc2nccs2)CC1=O (stereo unspecified),?,?,?,-67*,nt,-11%
COc1cc2c(cc1OC)CN(Cc1cc(=O)n3c(-c4ccccc4)csc3n1)CC2,?,-30%,?,-73*,0%,-15%
O=C1C2=C(NC(=S)NC2c2ccc(Cl)cc2)NC(c2ccc(Cl)cc2)N1c1ccc(Cl)cc1 (stereo unspecified),-1%,-26%,16µM*,34,-3%,?
Cc1cnc(-n2ncc(C(=O)NCCN3CCOCC3)c2-c2cccs2)nc1-c1ccc(F)cc1,nt,nt,nt,nt,nt,-2%
SMILES,Lassa entry inh,HCV inh,MARV entry inh,HCMV inh,SARS PLpro yeast,FMDV antiviral
COc1ccccc1N1C(=O)Cc2ccccc2C1=O,11%[46.1 µM],1%,?,-19,4%,-2%
CC(C)N(Cc1nccn1C)C(=O)c1cc(COc2ccc(F)cc2Cl)on1,-4%,-54%,1%,-97*,1%,-11%
CCOC(=O)c1c(C=O)c(C)n(Cc2ccc(C)cc2)c1C,?,3.2µM*,?,-1,-28%,?
O=C(Nc1ccc(NC(=O)C2CC2)nc1)c1ccco1,?,4%,?,11,2%,73%
CSc1nc2c(c(=O)[nH]c(=O)n2C)n1Cc1ccccc1Cl,nt,-12%,nt,-3,1%,?
Cc1cccc(N2CCN(Cc3nc(-c4ccccc4Cl)oc3C)CC2)n1,-15%[46.1 µM],?,?,-18,-3%,-7%
COc1cccc(-c2cc(=O)c3cc(NC(=O)c4ccc(N(C)C)cc4)ccc3[nH]2)c1,0.92µM*,-4%,?,nt,5%,-20%
CCN(c1ccccc1)S(=O)(=O)c1ccc(NC(=O)c2nc(SC)ncc2Cl)cc1,?,nt,?,-86*,nt,-25%
C=CCn1c(C)c(/C=C/c2cc[n+](C)cc2)c2ccccc21,?,?,2.8µM*,-96*,-2%,?
O=C(Nc1cc([N+](=O)[O-])ccc1F)c1cccs1,16%,-2%,?,-23,-26%,-8%
COC(=O)c1cccc(Nc2c(-c3ccc(O)c(OC)c3)nc3nc[nH]n23)c1,-27%[46.1 µM],nt,nt,0,nt,-18%
CC[n+]1c(C)sc2c(C)cc(C)cc21,-12%,6%,-7%[46.1 µM],7,-10%,-4%
C#CCN(C[C@@H]1[C@@H](OC(=O)Nc2cccs2)[C@@H](OC(=O)Nc2cccs2)Cn2c(=O)ccc(=O)n21)S(=O)(=O)c1ccc(C)cc1,nt,nt,nt,-103*,nt,?
Cc1cccc(NCc2nc3ccccc3n2CCOc2ccccc2C)c1,-23%[46.1 µM],nt,?,-34,nt,8%
CCNC(=O)c1cc(NC(=O)COC)cc2nc(-c3ccncc3)n(C)c12,nt,nt,nt,nt,nt,-14%
CN(C)C(=O)Oc1ccnc2cc(Cl)ccc12,14%,-7%,1%[46.1 µM],+,1%,-12%
CCn1c(SCC(=O)Nc2cc(Cl)ccc2OC)nc2c([nH]c3ccccc32)c1=O,0%[46.1 µM],nt,nt,32,nt,-24%
C=C1CCC2[C@](C)(CO)[C@H](O)CC[C@@]2(C)[C@@H]1C/C=C1\C(=O)OC[C@H]1O (stereo partly specified),nt,?,nt,-107*,1%,?
NC(N)=N/N=C/c1ccc(OCc2ccccc2)cc1,2%,?,?,-96*,-2%,nt
COc1cccc(N2CCN(C(=O)c3c4c(nc5ccccc35)C(=O)N(C3CCCCC3)C4)CC2)c1,-9%[46.1 µM],nt,nt,11,nt,-11%
O=C(NCc1ccccc1F)c1ccc(CN2CC(=O)N3CCCCC3C2=O)cc1 (stereo unspecified),4%[46.1 µM],nt,nt,17,nt,-14%
Cc1ccccc1-c1nnc(-c2cccs2)o1,nt,25%,nt,62,-2%,62%

# Screens from PubChem.
